Test results: PubChem BioAssay (Tox21)
Inconclusive results are not listed. Activity calls are given as the source filed them. Unless noted, calls come from the whole dose curve; as a rule, active = well fitted curve in the direction sought with a large enough effect in the repeat runs; inconclusive = weak or mixed curves; inactive = no such curve, though single readings can be large; an effect the other way counts as inactive or inconclusive.

Assays:
[1] = qHTS RealTime-Glo MT Cell Viability Assay in HEK293 cells - 8 hour (AID 1224887); note: top concentration of the series differs between compounds; nearly all actives have a fitted effect of over 50% in size
How it was run: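 Luminescence readout at each listed time point; HEK293, 600 cells/well, RealTime-Glo MT reagent added with cells; compounds pinned (23 nL in DMSO) after 5 h at 37 C; continuous culture at 37 C.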

[2] = A CellTox Green Cytotoxicity Assay to monitor cytotoxicity in HEK293 cells - 16 hour (AID 1224888); note: nearly all actives have a fitted effect of over 35% in size
How it was run: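 Read-out: fluorescence of a cell-impermeant cyanine dye staining DNA of dead cells, proportional to cytotoxicity. HEK293, 600 cells/well with reagent, compound (23 nL DMSO) added after 5 h; reads at 0, 8, 16, 24, 32, 40 h.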

[3] = qHTS RealTime-Glo MT Cell Viability Assay in HepG2 cells - 0 hour (AID 1224889); note: nearly all actives have a fitted effect of over 50% in size
How it was run: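 HepG2 suspension premixed with RealTime-Glo reagents is plated at 600 cells per well and left 5 h at 37 C/5% CO2. Compounds in DMSO then go in, and bioluminescence reflecting viable cell number is recorded over 40 h.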

[4] = qHTS assay to identify small molecule antagonists of the estrogen receptor alpha (ER-alpha) signaling pathway using the BG1 cell line in the presence of 0.1 nM 17-beta-estradiol - cell viability counter screen (AID 1259241); note: nearly all actives have a fitted effect of over 40% in size
How it was run: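 Viability in VM7Luc4E2 cells after 22 hr compound exposure under 0.1 nM 17beta-estradiol stimulation, by CellTiter-Fluor.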

[5] = qHTS assay to identify small molecule antagonists of the androgen receptor (AR) signaling pathway using the MDA cell line in the presence of 0.5 nM R1881 - cell viability counter screen (AID 1259242); note: nearly all actives have a fitted effect of over 45% in size
How it was run: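 Live-cell protease fluorescence, CellTiter-Fluor, 30 min at 37C. Cells: MDA-kb2, 3,000/well, preincubated 5 hr. Compounds plus 0.5 nM R1881 final, 16 hr, 37C, 0% CO2.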

[6] = target: Estrogen receptor (Homo sapiens) (UniProt P03372); test: qHTS assay to identify small molecule antagonists of the estrogen receptor alpha (ER-alpha) signaling pathway using the BG1 cell line in the presence of 0.1 nM 17-beta-estradiol (AID 1259244); note: nearly all actives have a fitted effect of over 50% in size
How it was run: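 Luminescence after ONE-Glo (30 min, room temperature) measured ERE-luciferase activity in VM7Luc4E2 cells treated 22 h with compound and 0.1 nM final 17beta-estradiol as stimulator.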

[7] = qHTS assay to identify small molecule phospholipidosis (PLD) inducers (AID 1259344; active = well fitted curve in the direction sought with a large enough effect; an effect the other way counts as inactive or inconclusive)
How it was run: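 Cells (HepG2, 900 per well) attach for 4 h, receive LipidTOX Red and compound together, incubate 24 h at 37 C, are fixed 30 min with paraformaldehyde/Hoechst, then imaged at one site per well.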

[8] = qHTS assay to identify small molecule HDAC inhibitors (AID 1259364);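 note: wild-type HCT-116 cells with endogenous class I/II HDAC activity; top concentration of the series differs between compounds; nearly all actives have a fitted effect of over 45% in size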
How it was run: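 HCT-116 (wild type), 1,500 cells/well, overnight; compound 2 hr 37C 5% CO2; HDAC-Glo I/II reagent 30 min RT; luminescence readout.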

[9] = qHTS assay to identify small molecule HDAC inhibitors - cell viability counter screen (AID 1259365); note: series mostly up to about 92 µM; nearly all actives have a fitted effect of over 50% in size
How it was run: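 Cytotoxicity was gauged in wild-type HCT-116 cells after a brief 2hr treatment with DMSO-dissolved compounds at 37C and 5% CO2, using CellTiter-Glo luminescence developed for 30min at room temperature.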

[10] = qHTS assay to identify small molecule antagonists of the sonic hedgehog signaling (Shh) pathway - cell viability counter screen (AID 1259367); note: nearly all actives have a fitted effect of over 55% in size
How it was run: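 Cytotoxicity was assessed in parallel with Shh reporter activity by measuring live-cell protease fluorescence (CellTiter-Fluor) in NIH/3T3 cells stably carrying Gli1-Luc, treated with compound under conditioned medium stimulation for 23 hr plus 1 hr reagent incubation.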

[11] = qHTS assay to identify small molecule agonists of the sonic hedgehog signaling (Shh) pathway (AID 1259368; calls by dose curve;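 note: NIH/3T3-derived 3T3Gli1-Luc cells carrying a stable Gli1-driven firefly luciferase reporter; series mostly up to about 92 µM; nearly all actives have a fitted effect of over 15% in size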)
How it was run: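 Read-out: firefly luciferase luminescence from a Gli1 response element reporter stably integrated in NIH/3T3-derived 3T3Gli1-Luc cells, measured 30 min at room temperature after reagent addition. Compound exposure lasted 24 hr at 37 C, 5% CO2.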

[12] = target: Estrogen receptor beta (Homo sapiens) (UniProt Q92731); test: qHTS assay to identify small molecule agonists of the estrogen receptor beta (ER-beta) signaling pathway (AID 1259377; active = well fitted activation curve with a large enough effect in the signal ratio in the repeat runs, not every such curve was filed as active; the % refers to the signal ratio)
How it was run: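 Measured by fluorescence intensity from a B/G FRET beta-lactamase substrate (2 h, room temperature) in ER-beta-UAS-bla HEK293T cells treated with DMSO-dissolved compounds for 16 hr at 37C and 5% CO2.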

[13] = qHTS assay to identify small molecule agonists of the androgen receptor (AR) signaling pathway in the presence of an antagonist - cell viability counter screen (AID 1259379);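 note: MDA-kb2 human breast cancer cells carrying an MMTV luciferase reporter; series mostly up to about 92 µM; nearly all actives have a fitted effect of over 25% in size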
How it was run: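 Viability counter screen: CellTiter-Fluor fluorescence, measured in the same wells as the luciferase read-out. MDA-kb2 cells, 3,000/well, with nilutamide at 3.0uM final and compounds at 15 concentrations, 16 hr at 37C, 0% CO2.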

[14] = qHTS assay to identify small molecule agonists of the estrogen receptor beta (ER-beta) signaling pathway - cell viability counter screen (AID 1259380); note: nearly all actives have a fitted effect of over 30% in size
How it was run: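 Luminescence read-out (CellTiter-Glo, 30 min, room temp) taken in the same wells as the beta-lactamase reporter assay; ER-beta-UAS-bla HEK293T cells exposed to DMSO-dissolved compounds for 16 hr at 37C in 2% charcoal-stripped FBS medium.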

[15] = A CellTox Green Cytotoxicity Assay to monitor cytotoxicity in HepG2 cells - 8 hour (AID 1224890); note: nearly all actives have a fitted effect of over 45% in size
How it was run: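 HepG2, 600 cells/well premixed w/ CellTox Green; 5 h settle, 37 C/5% CO2; pintool cpd add (DMSO); 37 C, 40 h; fluorescence read at 0, 8, 16, 24, 32, 40 h.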

[16] = target: Androgen receptor (Homo sapiens) (UniProt P10275); test: qHTS assay to identify small molecule antagonists of the androgen receptor (AR) signaling pathway using the MDA cell line in the presence of 0.5 nM R1881 (AID 1259243); note: nearly all actives have a fitted effect of over 50% in size
How it was run: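 MDA-kb2, MMTV-luc (AR/GR elements); 3,000 cells/well; cpd + 0.5 nM R1881 final; 16 hr 37C, 0% CO2; ONE-Glo 30 min RT; luminescence.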

[17] = qHTS assay to identify small molecule agonists of the sonic hedgehog signaling (Shh) pathway - cell viability counter screen (AID 1259366); note: nearly all actives have a fitted effect of over 50% in size
How it was run: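 Stable Gli1-Luc NIH/3T3 clone, 2,000 cells/well. Compound exposure 24hr at 37C. Read-out: CellTiter-Fluor fluorescence.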

[18] = qHTS assay to identify small molecule antagonists of the sonic hedgehog signaling (Shh) pathway (AID 1259369; calls by dose curve; note: nearly all actives have a fitted effect of over 45% in size)
How it was run: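 Luminescence readout: firefly Luc under Gli1 response element in 3T3Gli1-Luc cells (NIH/3T3 clone). Antagonist mode, stimulation by conditioned medium; compound exposure 24hr at 37 C, 5% CO2.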

[19] = target: Androgen receptor (Homo sapiens) (UniProt P10275); test: qHTS assay to identify small molecule agonists of the androgen receptor (AR) signaling pathway in the presence of an antagonist (AID 1259381; calls by dose curve; note: nearly all actives have a fitted effect of over 15% in size)
How it was run: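 Luciferase read-out (ONE-Glo, 30min room temperature) in MDA-kb2 MMTV-reporter cells; agonist mode run in presence of AR antagonist nilutamide, 3.0uM final. Compounds tested as 15-point series, 16hr exposure at 37C, 0% CO2.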

[20] = target: Estrogen receptor beta (Homo sapiens) (UniProt Q92731); test: qHTS assay to identify small molecule antagonists of the estrogen receptor beta (ER-beta) signaling pathway (AID 1259378; active = well fitted inhibition curve with a large enough effect in the signal ratio in the repeat runs, not every such curve was filed as active; the % refers to the signal ratio)
How it was run: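 ER-beta-UAS-bla HEK293T (GripTite) cells in 2% charcoal-stripped FBS medium were preincubated 6 hr at 37C, dosed with compound, then stimulated with 1 nM E2 (final) for 16 hr; beta-lactamase reporter read by B/G FRET fluorescence after 2 hr substrate loading.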

Measured: Potency

Chain of Estrogen receptor beta (Homo sapiens) (Q92731 whole entry, looked up): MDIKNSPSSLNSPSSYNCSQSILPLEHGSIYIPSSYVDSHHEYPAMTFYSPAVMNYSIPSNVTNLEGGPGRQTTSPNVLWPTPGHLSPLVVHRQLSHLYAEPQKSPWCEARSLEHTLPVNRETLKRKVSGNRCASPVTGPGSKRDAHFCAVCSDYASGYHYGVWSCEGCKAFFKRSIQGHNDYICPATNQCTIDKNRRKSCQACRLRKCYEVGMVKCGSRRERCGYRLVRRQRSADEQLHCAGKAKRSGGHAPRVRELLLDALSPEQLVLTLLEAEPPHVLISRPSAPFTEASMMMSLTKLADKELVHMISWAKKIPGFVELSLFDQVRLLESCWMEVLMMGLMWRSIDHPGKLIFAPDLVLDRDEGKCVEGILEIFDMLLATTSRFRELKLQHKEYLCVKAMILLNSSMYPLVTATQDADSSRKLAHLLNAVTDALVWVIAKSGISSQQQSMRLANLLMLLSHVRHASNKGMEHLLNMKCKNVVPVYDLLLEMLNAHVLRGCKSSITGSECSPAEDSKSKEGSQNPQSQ
Chain of Androgen receptor (Homo sapiens) (P10275 whole entry, looked up): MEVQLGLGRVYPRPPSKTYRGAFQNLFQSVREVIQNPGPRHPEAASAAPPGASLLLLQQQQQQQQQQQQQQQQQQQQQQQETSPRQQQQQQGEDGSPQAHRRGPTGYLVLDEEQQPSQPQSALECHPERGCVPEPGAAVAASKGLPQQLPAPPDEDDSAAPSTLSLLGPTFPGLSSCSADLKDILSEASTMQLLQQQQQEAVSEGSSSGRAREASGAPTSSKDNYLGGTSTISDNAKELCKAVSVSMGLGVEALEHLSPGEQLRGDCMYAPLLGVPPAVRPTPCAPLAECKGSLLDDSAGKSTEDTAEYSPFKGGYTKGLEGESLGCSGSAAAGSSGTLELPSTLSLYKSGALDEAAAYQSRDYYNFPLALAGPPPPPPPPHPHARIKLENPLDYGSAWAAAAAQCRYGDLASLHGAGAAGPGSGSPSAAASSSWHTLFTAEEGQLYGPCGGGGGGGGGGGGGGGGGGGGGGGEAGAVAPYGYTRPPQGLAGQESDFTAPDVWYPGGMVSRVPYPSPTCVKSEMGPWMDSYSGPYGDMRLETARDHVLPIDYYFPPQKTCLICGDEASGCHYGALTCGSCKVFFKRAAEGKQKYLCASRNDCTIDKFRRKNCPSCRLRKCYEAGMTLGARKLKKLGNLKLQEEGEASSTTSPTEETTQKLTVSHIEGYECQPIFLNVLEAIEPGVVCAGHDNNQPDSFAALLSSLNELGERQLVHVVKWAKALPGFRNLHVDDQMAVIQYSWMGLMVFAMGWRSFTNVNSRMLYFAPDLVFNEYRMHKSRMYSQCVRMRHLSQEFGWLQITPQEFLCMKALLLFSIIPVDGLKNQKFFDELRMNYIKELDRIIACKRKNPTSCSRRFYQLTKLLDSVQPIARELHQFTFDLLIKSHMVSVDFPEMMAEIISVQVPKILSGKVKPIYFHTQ
Chain of Estrogen receptor (Homo sapiens) (P03372 whole entry, looked up): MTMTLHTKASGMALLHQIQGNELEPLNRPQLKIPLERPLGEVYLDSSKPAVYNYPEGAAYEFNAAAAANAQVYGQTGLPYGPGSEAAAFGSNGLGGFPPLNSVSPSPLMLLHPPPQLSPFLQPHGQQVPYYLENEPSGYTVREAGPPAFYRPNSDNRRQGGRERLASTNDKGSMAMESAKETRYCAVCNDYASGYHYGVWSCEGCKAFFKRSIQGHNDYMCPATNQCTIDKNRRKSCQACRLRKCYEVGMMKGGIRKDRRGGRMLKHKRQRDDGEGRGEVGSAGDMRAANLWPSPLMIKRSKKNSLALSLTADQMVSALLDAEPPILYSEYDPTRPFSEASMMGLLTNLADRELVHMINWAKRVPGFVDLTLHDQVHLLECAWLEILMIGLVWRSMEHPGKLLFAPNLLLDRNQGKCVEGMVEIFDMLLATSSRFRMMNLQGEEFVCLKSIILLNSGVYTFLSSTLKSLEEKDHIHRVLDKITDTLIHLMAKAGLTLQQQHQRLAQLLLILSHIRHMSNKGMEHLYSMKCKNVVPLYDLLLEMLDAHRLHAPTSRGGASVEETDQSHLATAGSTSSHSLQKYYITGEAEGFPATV

Cn1nnc2c(C(N)=O)ncn2c1=O
inactive: [1] | [2] | [3] | [4] | [5] | [6] | [7] | [8] | [9] | [10] | [11] | [12] | [13] | [14]

COCCc1ccccn1
inactive: [1] | [2] | [15] | [4] | [5] | [16] | [6] | [8] | [9] | [17] | [10] | [11] | [18] | [14] | [19]

Cc1ccc(C)c([N+](=O)[O-])c1
inactive: [1] | [2] | [3] | [4] | [5] | [8] | [9] | [17] | [11] | [18] | [12] | [20] | [13] | [14]

CCCc1ccc(O)cc1
inactive: [1] | [2] | [3] | [4] | [5] | [6] | [8] | [9] | [10] | [11] | [18] | [12] | [13] | [14]

COP(=O)(O)OP(=O)(O)OC
inactive: [1] | [2] | [3] | [4] | [5] | [6] | [8] | [9] | [17] | [10] | [11] | [18] | [12] | [20] | [13] | [14]

Cc1c(Cl)cccc1Cl
inactive: [1] | [2] | [3] | [4] | [5] | [6] | [8] | [9] | [17] | [11] | [18] | [12] | [20] | [13] | [14]

CN(C)CCCO[C@@H]1[C@H]2OC(C)(C)O[C@H]2O[C@@H]1C(O)CO (some centres undefined)
inactive: [1] | [2] | [3] | [4] | [5] | [6] | [7] | [8] | [9] | [17] | [10] | [11] | [18] | [13] | [14]

O=C=NCC1CCCC(CN=C=O)C1 (centres undefined)
inactive: [1] | [2] | [3] | [4] | [5] | [6] | [8] | [9] | [17] | [10] | [11] | [18] | [12] | [13] | [14]

COC(=O)c1cccc(Cl)c1
inactive: [1] | [2] | [3] | [4] | [5] | [6] | [8] | [9] | [17] | [11] | [12] | [14]

CC(C)NCC(O)c1ccc2ccccc2c1 (centres undefined)
inactive: [1] | [2] | [3] | [4] | [5] | [7] | [8] | [9] | [17] | [10] | [11] | [18] | [12] | [20] | [13] | [14]

O=C1NC(c2ccccc2)(c2ccccc2)C(=O)N1COP(=O)(O)O
inactive: [1] | [2] | [15] | [4] | [5] | [16] | [8] | [9] | [17] | [10] | [11] | [13] | [14] | [19]

CO[Si](CCCn1c(=O)n(CCC[Si](OC)(OC)OC)c(=O)n(CCC[Si](OC)(OC)OC)c1=O)(OC)OC
inactive: [1] | [2] | [3] | [4] | [5] | [8] | [9] | [10] | [11] | [18] | [13] | [14]

CCCCSCCCC
inactive: [1] | [2] | [15] | [4] | [5] | [8] | [9] | [17] | [11] | [18] | [12] | [20]

CC1(C)Cc2cccc(N)c2O1
inactive: [1] | [3] | [15] | [4] | [5] | [6] | [8] | [9] | [17] | [10] | [11] | [18] | [13] | [14]

N#Cc1cscn1
inactive: [1] | [2] | [4] | [5] | [8] | [9] | [17] | [10] | [11] | [18] | [12] | [13] | [14]

C=CC(=O)OCC1CCCO1 (centres undefined)
inactive: [1] | [2] | [4] | [5] | [6] | [8] | [9] | [17] | [10] | [11] | [18] | [12] | [14]
